Molecules are shown by their SMILES. Out of some 72,000 compounds screened, about 350 (0.49%) were called active. This is one part of a sample in which actives are shown more often than they occur. A number with no mark means an inactive call.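 How the source made its calls: active means activity remaining at or below 50% of control, provided the compound also passes the data quality filters; inactive means the rest, including low values that fail the filters.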

Sequence of Ubiquitin carboxyl-terminal hydrolase BAP1 (Homo sapiens) (Q92560 whole entry, looked up): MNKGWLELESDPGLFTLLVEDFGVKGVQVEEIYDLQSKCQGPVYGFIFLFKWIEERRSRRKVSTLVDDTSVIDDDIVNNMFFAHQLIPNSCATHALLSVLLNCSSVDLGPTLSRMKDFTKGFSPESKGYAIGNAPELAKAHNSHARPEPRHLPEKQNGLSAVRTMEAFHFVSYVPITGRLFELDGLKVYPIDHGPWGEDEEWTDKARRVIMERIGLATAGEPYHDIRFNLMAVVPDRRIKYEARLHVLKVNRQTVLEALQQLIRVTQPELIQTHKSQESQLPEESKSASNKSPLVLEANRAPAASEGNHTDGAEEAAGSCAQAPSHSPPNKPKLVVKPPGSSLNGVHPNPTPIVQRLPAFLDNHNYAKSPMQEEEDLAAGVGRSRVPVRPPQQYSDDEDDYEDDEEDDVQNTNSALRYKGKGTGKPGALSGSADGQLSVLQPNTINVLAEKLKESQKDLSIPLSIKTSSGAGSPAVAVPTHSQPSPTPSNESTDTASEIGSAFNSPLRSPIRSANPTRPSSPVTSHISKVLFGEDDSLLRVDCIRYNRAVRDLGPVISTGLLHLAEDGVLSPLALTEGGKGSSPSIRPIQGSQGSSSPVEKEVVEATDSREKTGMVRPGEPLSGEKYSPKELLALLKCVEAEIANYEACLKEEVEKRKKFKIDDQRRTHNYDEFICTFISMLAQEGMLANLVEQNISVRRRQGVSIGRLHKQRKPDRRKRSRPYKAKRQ

This assay has as its target Ubiquitin carboxyl-terminal hydrolase BAP1 (Homo sapiens) (UniProt Q92560). Kind of assay: BAP1 ubiquitin hydrolase activity blockers – biochemical, Ub-AMC fluorescence, kinetic, primary screen (AID 436).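 Further: 100% = DMSO wells rate and 0% = substrate alone blank rate.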 As to conditions: recombinant BAP1, Ub-AMC hydrolysis fluorescence kinetic; at 20 µM; hits give low values.
Consider `COc1ccc(C=Nc2sc(C)c(C)c2C#N)cc1`, for which the activity remaining (% of control) is 103%. As for `Fc1ccc2nc(N3CCCCC3)sc2c1`, the figure is 108%; as for `Cc1ccccc1C(=O)Nc1ccc(C(=O)Nc2cccc(C(F)(F)F)c2)cc1`, 194%. Consider `O=C(c1ccccc1)N1CCN(c2ccc([N+](=O)[O-])cc2F)CC1`, for which the activity remaining (% of control) was 64.8%.

For `Cc1cccc(C)c1OCC(O)CN1CCCCC1` (centres undefined), the activity remaining (% of control) is 59.4%. As for `CCOc1ccc(Nc2cc(C)nc3ncnn23)cc1`, the figure is 112%; as for `CCCOC(=O)c1ccc(NC(=O)c2ccc(OC)cc2)cc1`, 167%. As for `COc1ccc(N2C(=O)CSC2c2cc(Br)ccc2OC)cc1` (centres undefined), the figure is 80.4%; as for `COc1ccc(-n2nc3c(c2NC(=O)Cc2ccccc2)CSC3)cc1`, 73.5%.

As to `COc1ccc(C(=O)n2nnc3ccccc32)cc1`, the activity remaining (% of control) is 95.3%. To `Fc1ccc(-c2ccc(-c3nn4c(-c5ccco5)nnc4s3)o2)cc1` belongs 49.1% (active); to `COc1cc(C(=O)Nc2ccc(Cl)cc2[N+](=O)[O-])cc(OC)c1OC`, 87.7%; to `Cc1cccc2cc(CN(Cc3ccc4c(c3)OCO4)Cc3nnnn3C3CCCC3)c(=O)[nH]c12`, 53.1%. With `CC(C)(C)C(O)Cn1c(=N)n(Cc2ccc(Cl)cc2)c2ccccc21` (centres undefined), the activity remaining (% of control) was 201%. As for `CCCCOC(=O)C1=C(C)NC2=C(C(=O)CCC2)C1c1ccc(OCC)c(OC)c1` (centres undefined), the figure is 72.5%; as for `CC(C)(C)c1ccc(C(=O)Nc2nnc(Cc3ccc(F)cc3)s2)cc1`, 75.1%; as for `COC(=O)c1sc(-c2ccccc2)cc1NC(=O)c1ccc(S(=O)(=O)N2CCOCC2)cc1`, 193%. To `Cc1ccc(S(=O)(=O)N2CCC(N3CCCCCC3)CC2)cc1` belongs 79.2%; to `COC(=O)C1=C(C)Nc2nnnn2C1c1ccccc1` (centres undefined), 171%. To `CCc1ccc(OC(=O)c2cc3cc(Br)ccc3oc2=O)cc1` belongs 80.8%; to `CCOC(=O)c1sc(NC(=O)c2cc(Cl)ccc2[N+](=O)[O-])nc1C`, 56.8%.

With `CC(C)C(=O)N1c2ccccc2NC2=C(C(=O)CC(c3ccccc3)C2)C1c1ccc(F)cc1` (centres undefined), the activity remaining (% of control) was 63.6%. For `COc1ccccc1NS(=O)(=O)c1cc(C(=O)c2ccc(Br)cc2)ccc1C`, the activity remaining (% of control) was 78.7%. As for `COc1cccc(NC(=O)c2ccc(N(Cc3ccccc3)S(C)(=O)=O)cc2)c1`, the figure is 89.5%; as for `O=C(Oc1ccc2ccccc2c1Br)c1ccncc1`, 56.6%; as for `Clc1ccc2[nH]c3ccccc3c2c1`, 65%. As for `C[n+]1ccccc1C=Cc1ccccc1`, the figure is 120%; as for `O=[N+]([O-])c1ccc(C=Nc2nc3c(s2)CCCC3)cc1`, 113%; as for `Cc1ccc2cccc(NC(=O)C34CC5CC(CC(C5)C3)C4)c2n1`, 149%. Turning to `COc1cc(C2CC(=O)Nc3c2cc(Br)c2ccccc32)cc(Br)c1OC` (centres undefined), the activity remaining (% of control) is 57.5%.

`CCCOC(=O)c1cccc(NC(=O)COc2cccc(Cl)c2)c1`: the activity remaining (% of control) is 91.3%. To `CCC(c1nnnn1C1CCCC1)N(Cc1cccs1)Cc1cc2cccc(C)c2[nH]c1=O` (centres undefined) belongs 49.7% (active); to `COCCc1nnc(NC(=O)c2ccc([N+](=O)[O-])cc2)s1`, 111%. For `CCOC(=O)c1c(C)oc2ccc(N(C(=O)c3ccccc3)S(=O)(=O)c3ccc(Cl)c([N+](=O)[O-])c3)cc12`, the activity remaining (% of control) was 71%. To `COc1ccc(-n2nc3cc(C)c(NC(=O)c4ccc(Br)o4)cc3n2)cc1` belongs 63%. As to `CCOc1ccc(C(=O)Nc2ccc3c(c2)oc2ccccc23)cc1`, the activity remaining (% of control) is 144%.

Regarding `O=C1c2ccccc2-c2onc3c(N4CCCC4)ccc1c23`, the activity remaining (% of control) is 60.4%. To `COc1ccc(-c2nc3cc(C)ccc3o2)cc1N=Cc1cccc(OC)c1O` belongs 160%; to `CCOC(=O)c1c(NC(=O)c2cc3ccccc3oc2=O)sc(C(=O)CC)c1C`, 49.7%; to `N#CCSc1nc2ccccc2c(=O)n1-c1ccccc1`, 109%. To `O=C(NCc1ccccc1)c1nn2c(C(F)(F)F)cc(-c3ccccc3)nc2c1Br` belongs 70%; to `N#Cc1c(NC(=O)CCCN2C(=O)c3ccccc3C2=O)oc(-c2ccccc2)c1-c1ccccc1`, 56.8%. On to `Cn1c(C(C)(O)C(O)(c2ccccc2)c2ccccc2)nc2ccccc21` (centres undefined), for which the activity remaining (% of control) is 90.5%. To `CCOc1c([N+](=O)[O-])c(=O)oc2ccccc12` belongs 111%. Consider `Cc1cc(O)c2c(=O)c(-c3csc(C)n3)c(C(F)(F)F)oc2c1`, for which the activity remaining (% of control) was 130%.

On to `COc1ccc(-c2csc(NC(=O)c3ccc(S(=O)(=O)N4CC(C)CC(C)C4)cc3)n2)cc1C` (centres undefined), for which the activity remaining (% of control) was 92.9%. To `COc1ccc(Cn2c(NCCO)nc3c2c(=O)n(C)c(=O)n3C)cc1` belongs 103%. To `CC(=O)c1cccc(S(=O)(=O)N2CCC(n3nnc4cc(F)ccc43)CC2)c1` belongs 84.8%; to `CC(=O)NC12CC3CC(C1)CC(c1ccc([N+](=O)[O-])cc1)(C3)C2`, 70.3%; to `COc1cc(-c2nnc(SCC(=O)c3ccc(Cl)cc3)o2)cc(OC)c1OC`, 135%. As for `Nc1nnc(-c2ccccc2SCc2ccc(F)cc2)s1`, the figure is 68.2%; as for `Cn1c(SCC(=O)c2ccc(Cl)cc2)nc2c1c(=O)[nH]c(=O)n2C`, 112%. For the compound `CC(=O)NC(=O)c1cc2cc(Cl)ccc2oc1=Nc1ccc(C#N)cc1`, the activity remaining (% of control) is 84.2%. As for `Cn1c(C#CC(C)(C)O)cc2ccccc21`, the figure is 106%; as for `CCCCOc1ccc(C(=O)Nc2nc3ccc4nc(C)sc4c3s2)cc1`, 167%; as for `Cc1ccc(S(=O)(=O)NCCN=Cc2ccc3c(c2)OCO3)cc1`, 99.1%. For `CCOC(=O)C(C(=O)OCC)n1ccc(=O)[nH]c1=O`, the activity remaining (% of control) is 71.2%. To `O=C(Cn1c(=O)sc2ccccc21)Nc1nc2c(s1)CCCC2` belongs 79.8%; to `CCOc1ccc(CN(Cc2ccco2)C(c2cccs2)c2nnnn2C(C)(C)C)cc1` (centres undefined), 36.6% (active). To `CC(C)(C)C(=O)Nc1ccc(C(=O)Nc2nccs2)cc1` belongs 63.4%. To `COc1ccc(C2CC(c3c(-c4ccccc4)c4cc(Br)ccc4[nH]c3=O)=NN2C(=O)c2ccncc2)cc1` (centres undefined) belongs 97.8%; to `Cc1nc(-c2ccc(NC(=O)c3cccc(Br)c3)cc2)cs1`, 162%; to `CCOC(=O)c1sc(NC(=O)C(CC)Sc2nccn2C)nc1C` (centres undefined), 90.3%.

Take `COc1cc(NC(=O)COc2ccccc2)c(OC)cc1Cl`: the activity remaining (% of control) is 141%. As for `CC(C)C(=O)Nc1c2c(nn1-c1ccc(Cl)cc1)CSC2`, the figure is 73.6%; as for `O=c1[nH]c2cc(Cl)ccc2c(-c2ccccc2)c1Sc1ncn[nH]1`, 98.9%. To `COC(=O)C1=C(C)NC2=C(C(=O)CC(C)(C)C2)C1c1cccc(O)c1` (centres undefined) belongs 58.1%. As to `O=C1CSC(c2ccc([N+](=O)[O-])cc2)N1c1ccc(Br)cc1` (centres undefined), the activity remaining (% of control) is 83.1%.

In the case of `Cc1nc2sc3ccccc3c2s1`, the activity remaining (% of control) is 122%. As for `Cc1ccc(S(=O)(=O)N(CC(O)CN2C(=O)NC(C)(C)C2=O)c2cccc([N+](=O)[O-])c2)cc1` (centres undefined), the figure is 74.1%; as for `CCCOc1ccc(C(=O)Nc2c(C)ccc3nsnc23)cc1`, 203%; as for `COc1cccc(NS(=O)(=O)c2ccc3[nH]cc(C(=O)NCCCOC(C)C)c(=O)c3c2)c1`, 79.5%. To `CCCCNC(=O)c1c[nH]c2ccc(S(=O)(=O)Nc3ccc(OCC)cc3)cc2c1=O` belongs 32.9% (active); to `Cn1c(=N)n(CC(O)c2cccs2)c2ccccc21` (centres undefined), 85.6%. To `NC(=O)c1c(NC(=O)c2ccc(Oc3ccccc3)cc2)sc2c1CCCCC2` belongs 77.2%; to `CCOC(=O)C(=O)N1c2ccccc2C(C)(c2ccccc2)CC1(C)C` (centres undefined), 108%.

Consider `CNc1nonc1C(=O)O`, for which the activity remaining (% of control) was 154%. To `Cc1ccc(S(=O)(=O)CCc2nnc(NC(=O)c3ccc(C(C)(C)C)cc3)s2)cc1` belongs 50.6%; to `O=S(=O)(c1cccc(S(=O)(=O)N2CCC(n3nnc4ccccc43)CC2)c1)N1CCCCC1`, 42.6% (active). Take `Cc1cccc(C(C)C)c1NC(=O)c1ccco1`: the activity remaining (% of control) was 233%. To `Cn1c(=O)[nH]c(=O)c2c1nc(N1CCOCC1)n2CCO` belongs 159%; to `O=C(O)CCC(=O)Nc1ccc([N+](=O)[O-])cc1`, 64.9%; to `O=c1[nH]nc(SCc2ccc(Cl)cc2)c(=O)[nH]1`, 64.4%. As for `Cc1ccc(OCC(=O)Nc2ccc(C)c(Cl)c2)cc1C`, the figure is 81.6%; as for `CCOc1ccccc1NC(=O)c1c(NC(=O)c2cccs2)sc2c1CCC(C)C2` (centres undefined), 92.6%; as for `CC(C)c1ccc2c(c1)c(SC(C)(C)C)c(CC(C)(C)C(=O)O)n2Cc1ccc(Cl)cc1`, 17.2% (active). As for `CC(C)(C)n1nnnc1C(c1cccs1)N(Cc1cccnc1)CC1CCCO1` (centres undefined), the figure is 80.9%.

In the case of `Cc1ccc2nc(NC(=O)c3ccccc3[N+](=O)[O-])sc2c1`, the activity remaining (% of control) is 91.2%.

Turning to `O=C(Nc1nnc(CCS(=O)(=O)c2ccc3ccccc3c2)s1)c1ccc(F)cc1`, the activity remaining (% of control) was 64.8%.

As for `CC(C)(C)c1ccc(OCC(O)CN2CCN(c3ccccc3F)CC2)cc1` (centres undefined), the activity remaining (% of control) is 152%.

Consider `O=C(Cc1cccc2ccccc12)Nc1ccccc1-c1nc2ccccc2s1`, for which the activity remaining (% of control) was 75.2%. To `N#Cc1c(/N=C/N2CCCC2)oc(-c2ccccc2)c1-c1ccccc1` belongs 41.5% (active); to `CCn1c(N2CCCC2)nc2c1c(=O)n(C)c(=O)n2C`, 117%. On to `O=C(Nc1cccc(-c2nc3ccccc3o2)c1)C1CCCCC1`, for which the activity remaining (% of control) is 79.6%.

The record behind these values is PubChem BioAssay AID436 (Emory University Molecular Libraries Screening Center, 2006).
